Results filed as inconclusive are left out. Calls of active or inactive are those of the source. The call rests on the fitted dose curve; in most records, active means well fitted curve in the direction sought with a large enough effect; inconclusive means small, poorly fitted or top-dose-only effect, or another doubt; inactive means no such curve, though single readings can be large; an effect the other way counts as inactive or inconclusive.
How the values were obtained:
HACAT = experiment: qHTS assay to identify novel small-molecules to repurpose for Merkel cell carcinoma treatment (AID 1296009); conditions: MCC and control cell lines, CellTiter-Glo viability, 72 h; at 44.8 µM (top of the series) unless noted; further: nearly all actives have a fitted effect of over 60% in size
How it was run: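 Cells exposed to NPC (8-point) and MIPE (11-point) compound dilutions for 72 hr at 37 degree celsius; viability read by CellTiter-Glo luminescence, normalized to no-cell and DMSO in-plate controls.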

C33A = experiment: Primary qHTS to identify gynecologic anti-cancer compounds using libraries of approved drugs and bioactive compounds (AID 1345084); conditions: Gynecologic cancer cell panel viability, ATPlite luminescence, 48 h; series mostly up to 57.5 µM; further: on the % scale 0 is the no-effect control and ±100 the full control effect; nearly all actives have a fitted effect of over 55% in size
How it was run: (§1)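 48 h compound exposure at 37 C, 5% CO2; five-point qHTS. ATPlite luminescence readout of cell ATP.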

CAOV3 = experiment: as above; conditions: Gynecologic cancer cell panel viability, ATPlite luminescence, 48 h; series mostly up to 57.5 µM
How it was run: as §1

CASKI = experiment: as above; conditions: Gynecologic cancer cell panel viability, ATPlite luminescence, 48 h; series mostly up to 57.5 µM
How it was run: as §1

Es-2 = experiment: as above; conditions: Gynecologic cancer cell panel viability, ATPlite luminescence, 48 h; series mostly up to 57.5 µM
How it was run: as §1

HeLa = experiment: as above; conditions: Gynecologic cancer cell panel viability, ATPlite luminescence, 48 h; series mostly up to 57.5 µM
How it was run: as §1

Hek293T = experiment: as above; conditions: Gynecologic cancer cell panel viability, ATPlite luminescence, 48 h, control line for the selectivity index; series mostly up to 57.5 µM
How it was run: as §1

JEG-3 = experiment: as above; conditions: Gynecologic cancer cell panel viability, ATPlite luminescence, 48 h; series mostly up to 57.5 µM
How it was run: as §1

CC(NC(=O)[C@H](Cc1ccccc1)NC(=O)OCc1ccccc1)C(=O)CF (stereo partly drawn)
inactive: outcome (HACAT) | Potency (C33A) | Potency (CAOV3) | outcome (CASKI) | Potency (Es-2) | Potency (HeLa) | Potency (Hek293T) | Potency (JEG-3)

COC(=O)C1=COC(OC2OC(CO)C(O)C(O)C2O)C2C(C)C(OC(C)=O)C(OC(=O)c3ccccc3)C12 (stereo not drawn)
inactive: outcome (HACAT) inactive [at 17.4 µM] | Potency (C33A) | Potency (CAOV3) | outcome (CASKI) | Potency (Es-2) | Potency (HeLa) | Potency (Hek293T) | Potency (JEG-3)

C/C=C(\C)C(=O)OC[C@H]1O[C@@H](O[C@H]2[C@@H](O[C@H]3O[C@H](CO)[C@@H](O)[C@H](O)[C@H]3O[C@@H]3O[C@H](CO)[C@@H](O)[C@H](O)[C@H]3O)O[C@H](COC(=O)/C(C)=C/C)[C@@H](O)[C@@H]2O)[C@H](O)[C@@H](O)[C@@H]1O
inactive: outcome (HACAT) inactive [at 9.27 µM] | activity change, negative = cytotoxicity (C33A) 7.95% [at 11.6 µM] | activity change, negative = cytotoxicity (CAOV3) 13.6% [at 11.6 µM] | activity change, negative = cytotoxicity (CASKI) -6.51% [at 11.6 µM] | activity change, negative = cytotoxicity (Es-2) -0.184% [at 11.6 µM] | activity change, negative = cytotoxicity (HeLa) -3.59% [at 11.6 µM] | activity change, negative = cytotoxicity (Hek293T) 2.97% [at 11.6 µM] | activity change, negative = cytotoxicity (JEG-3) -0.345% [at 11.6 µM]

C=C1CCC[C@]2(C)CC[C@@](O)(C(=C)C(=O)O)C[C@@H]12
inactive: outcome (HACAT) | Potency (C33A) | Potency (CAOV3) | outcome (CASKI) | Potency (Es-2) | Potency (HeLa) | Potency (Hek293T) | Potency (JEG-3)

C[C@@H]1CCC2C(C)(C)[C@H](O)[C@H](O)C[C@]2(C)[C@@]12Cc1c(O)cc3c(c1O2)CN(CCCC(=O)O)C3=O (stereo partly drawn)
inactive: outcome (HACAT) inactive [at 17.4 µM] | Potency (C33A) | Potency (CAOV3) | outcome (CASKI) | Potency (Es-2) | Potency (HeLa) | Potency (Hek293T) | Potency (JEG-3)

O=C(Cn1c2ccccc2c2nc3n(c(=O)c21)CCS3)N1CCCC1
inactive: outcome (HACAT) | Potency (C33A) | Potency (CAOV3) | outcome (CASKI) | Potency (Es-2) | Potency (HeLa) | Potency (Hek293T) | Potency (JEG-3)

Oc1ccccc1-c1cc(-c2ccccc2F)[nH]n1
inactive: outcome (HACAT) | Potency (C33A) | Potency (CAOV3) | outcome (CASKI) | Potency (Es-2) | Potency (HeLa) | Potency (Hek293T) | Potency (JEG-3)

COc1ccc(C2COc3cc(O)ccc3C2)c(O)c1OC (stereo not drawn)
inactive: outcome (HACAT) | Potency (C33A) | outcome (CASKI) | Potency (Es-2) | Potency (HeLa) | Potency (Hek293T) | Potency (JEG-3)

C=C[C@@]1(C)CCC2=C([C@H]1OC(C)=O)[C@H](OC(C)=O)CC1[C@](C)(C(=O)OC)CC[C@H](OC(C)=O)[C@]21C (stereo partly drawn)
inactive: outcome (HACAT) inactive [at 17.4 µM] | Potency (C33A) | outcome (CASKI) | Potency (Es-2) | Potency (HeLa) | Potency (Hek293T) | Potency (JEG-3)

CC1(C)C[C@H]2C=C(C=O)[C@]3(C(=O)O)C[C@]3(C)[C@H]2C1
inactive: outcome (HACAT) | Potency (C33A) | Potency (CAOV3) | outcome (CASKI) | Potency (HeLa) | Potency (Hek293T) | Potency (JEG-3)

NC1Nc2ccccc2C1(N)CC1NC(=O)C(Cc2ccccc2)NC(=O)C(Cc2ccccc2)NC1=O (stereo not drawn)
inactive: outcome (HACAT) inactive [at 17.4 µM] | Potency (C33A) | outcome (CASKI) | Potency (Es-2) | Potency (HeLa) | Potency (Hek293T) | Potency (JEG-3)

CC12CC34CC(O)C5C(CO)(CO)CC(=O)CC5(C)C3CC1C2C4 (stereo not drawn)
inactive: outcome (HACAT) | Potency (C33A) | outcome (CASKI) | Potency (Es-2) | Potency (HeLa) | Potency (Hek293T) | Potency (JEG-3)

CC(=O)O[C@@H]1C(O)C[C@@]2(C)C(CC[C@@H](C)C23Cc2c(O)cc4c(c2O3)CNC4=O)C1(C)C (stereo partly drawn)
inactive: outcome (HACAT) inactive [at 17.4 µM] | Potency (C33A) | Potency (CAOV3) | outcome (CASKI) | Potency (Es-2) | Potency (Hek293T) | Potency (JEG-3)

CC1(C)CC[C@]2(C(=O)O)CC[C@]3(C)C(=CCC4[C@@]5(C)CC[C@H](O)C(C)(C)C5CC[C@]43C)C2C1 (stereo partly drawn)
inactive: outcome (HACAT) inactive [at 17.4 µM] | Potency (C33A) | outcome (CASKI) | Potency (Es-2) | Potency (HeLa) | Potency (Hek293T) | Potency (JEG-3)

CC1(C)CCC[C@]2(C)C1CC=C(CO)[C@H]2CC/C(=C/CO)CO (stereo partly drawn)
inactive: outcome (HACAT) | Potency (C33A) | Potency (CAOV3) | outcome (CASKI) | Potency (Es-2) | Potency (HeLa) | Potency (Hek293T) | Potency (JEG-3)

COc1cc(O)cc2c1C(=O)OC(C)C2 (stereo not drawn)
inactive: outcome (HACAT) | Potency (C33A) | Potency (CAOV3) | outcome (CASKI) | Potency (Es-2) | Potency (HeLa) | Potency (Hek293T) | Potency (JEG-3)

OC[C@H]1O[C@@H](O[C@H]2[C@H](O)[C@@H](CO)O[C@@H](OCc3ccccc3)[C@@H]2O[C@@H]2OC[C@](O)(CO)[C@H]2O)[C@H](O)[C@@H](O)[C@@H]1O
inactive: outcome (HACAT) inactive [at 17.4 µM] | Potency (C33A) | outcome (CASKI) | Potency (Es-2) | Potency (HeLa) | Potency (Hek293T) | Potency (JEG-3)

From PubChem BioAssay (NCATS)
